Compound activity: PubChem, several laboratories
Most compounds without a hit are left out; they make up all but 2.4% or so of the library.
HTR2A ag: agonists of mouse serotonin 5-HT2A receptor (HTR2A); P35363; CHO-K1 mHTR2A beta-arrestin complementation, luminescence; percent of 30 µM serotonin response; activation, % at 7.6 µM; actives 0.66% (n = 360,000);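 active = activation above a run cutoff, the mean activation of all tested compounds plus 3 SD, cut at about 14% in these data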;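 note: 0% = plate median of compound wells and 100% = 30 µM serotonin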
TLR4-MyD88 BLA: inhibitors of human TLR4-MyD88 binding; O00206+Q99836; HeLa CL3-4 TLR4/MyD88 BLA complementation, FRET ratio; inhibition, % at 8.4 µM; actives 0.18% (n = 200,000); AID 861; in the data active = inhibition above about 25%;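 note: 0% = vehicle and 100% = reference inhibitor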
NOD2 RIPK2 PPI: inhibitors of human NOD2-RIPK2 interaction; CHO BLA complementation NOD2-RIPK2, CCF4 ratio; O43353; inhibition, % at 4.98 µM; actives 0.38% (n = 360,000); in the data active = inhibition above about 21%;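 note: 0% = vehicle only and 100% = reference blocker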
ANO1 block: inhibitors of mouse TMEM16A calcium-activated chloride channel | Q8BHY3 | HEK293 TMEM16A/YFP iodide influx fluorescence, ionomycin | normalized B-score (activity score, 25-100; higher = stronger inhibition) at 10 µM | actives 1.2% (n = 310,000) | AID 588511;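 active = ratio plate-corrected score three or more library SD toward inhibition, starting fluorescence score within five deviations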;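 note: score derived from kinetic fluorescence span divided by baseline fluorescence per well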
TLR9-MyD88 block: TLR9-MyD88 interaction inhibition; CHO BLA complementation TLR9-MyD88, CCF4 FRET ratio; inhibition, % at 4.98 µM; actives 0.21% (n = 340,000); AID 504734;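 active = inhibition above the mean over all tested compounds plus 3 SD, cut at about 21% in these data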;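 note: 0% = DMSO only wells and 100% = clavulanate BLA inhibitor control wells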
ANO1 activ: activates or potentiates the mouse TMEM16A chloride channel | HEK293 TMEM16A/YFP-H148Q/I152L, iodide quench fluorescence; hits give low values | AID 623877 | actives 0.3% (n = 340,000) | B-score at 10 µM;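 active = fluorescence-ratio B-score plate-corrected deviation score at least 3 library SD below zero, with starting fluorescence score within 5 deviations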;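 note: channel opened by trigger with iodide after compound preincubation; score built on the fluorescence ratio of max minus min over baseline; more negative score means more quench and so TMEM16A activation or potentiation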
NOD2-RIPK2 conf: NOD2-RIPK2 interaction inhibition confirmed | inhibition, % at 4.98 µM | shares compounds with NOD2 RIPK2 PPI | CHO cells, NOD2-RIPK2 BLA complementation, CCF4 FRET | actives 70% (n = 1,200);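 active = mean inhibition across replicates above a set limit taken from the earlier primary screen, cut at about 21% in these data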;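 note: 0% = DMSO-only wells and the high end = clavulanate BLA-blocked wells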
NOD2 BLA counter: hits BLA reporter in NOD2-RIPK2 inhibitor counterscreen. actives 57% (n = 1,200). CHO BLA reporter, CCF4 FRET ratio. inhibition, % at 4.98 µM. shares compounds with NOD2 RIPK2 PPI;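 active = mean inhibition above the low-control mean inhibition plus three low-control SD, cut at about 11% in these data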;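 note: 0% = DMSO only wells and 100% = clavulanate high control wells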
* hit, by the source's call; i = inactive; . = not tested or not shown.

SMILES	HTR2A ag	TLR4-MyD88 BLA	NOD2 RIPK2 PPI	ANO1 block	TLR9-MyD88 block	ANO1 activ	NOD2-RIPK2 conf	NOD2 BLA counter
COC(=O)c1ccc2nc(-c3cccc(Cl)c3)c(Cc3cccc(Cl)c3)n2c1	2	.	1	.	.	.	.	.
Cc1ccc(NC(=O)C(OC(=O)c2ccc(O)cc2)c2ccccc2)cc1Cl (configuration not stated)	4	-15	35*	i	-6	i	-10	-3
CCCc1nnc(SCC(=O)N(CC)CC)n1CC1CCCO1 (configuration not stated)	-3	-15	-6	i	7	i	.	.
CC(/C=C/c1ccc(N(C)C)cc1)=N\N=C1\NC(=O)CC(C(=O)Nc2ccccc2)S1 (configuration not stated)	-2	-1	-1	i	2	i	.	.
CC(C)CN(/C=N/c1sc2c(c1C#N)CCCCC2)CC(C)C	-9	-3	-9	i	1	i	.	.
CCCCn1c(N)c(N(CC(C)C)C(=O)c2ccc(N3C(=O)c4ccccc4C3=O)cc2)c(=O)[nH]c1=O	5	.	3	i	-7	i	.	.
COc1ccc(NS(=O)(=O)c2ccc3ccccc3c2)c2ncccc12	4	.	29*	i	13	i	30*	17*
Cc1cc(NC(=O)CCN2C(=O)/C(=C/c3ccccc3Cl)SC2=S)no1	1	-13	34*	i	0	i	-10	-2
Cc1ccc(C(=O)CN(C(=O)c2ccc(Cl)c(Cl)c2)N2C(=O)C3CCCCC3C2=O)cc1 (configuration not stated)	3	3	4	i	-1	i	.	.
O=[N+]([O-])/C=C\c1ccc(N2CCOCC2)cc1	-6	.	45*	i	5	i	43*	-5
N#Cc1c(NC(=O)CN2CCCCC2)sc2c1CCC2	8	24	3	i	1	i	.	.
CCOc1ccc(C(C)NC(=O)C2CCN(S(=O)(=O)c3ccc(OC)cc3)CC2)cc1OCC (configuration not stated)	1	.	-9	.	-13	i	.	.
O=C(NCc1cccnc1)/C(=C/c1ccc(-c2ccc(Cl)cc2)o1)S(=O)(=O)c1ccccc1	-7	0	41*	i	8	i	36*	-3
Cc1ccc(NC(=O)C2=C(c3ccccc3)S(=O)(=O)CCS2(=O)=O)cc1	0	14	56*	i	9	i	78*	10
Cc1ccc(N2CC(=O)N(NC(=O)Nc3ccc(Cl)c(Cl)c3)CC2=O)cc1	0	.	-3	i	3	i	.	.
CN(C)c1ccc(-n2cccc2/C=C/[N+](=O)[O-])cc1	-7	7	15	i	0	i	.	.
CCCC(=O)NC(NC(=S)Nc1c(C)n(C)n(-c2ccccc2)c1=O)C(Cl)(Cl)Cl (configuration not stated)	0	8	-2	i	-2	i	.	.
CC(C)(C)NC(=O)C(c1ccc(C#N)cc1)n1c(=O)c(-c2cc3ccccc3[nH]2)nc2ccccc21 (configuration not stated)	1	.	54*	.	.	.	51*	70*
CN(c1ccccc1)S(=O)(=O)c1ccc(C(=O)NCC(c2ccco2)N2CCCCC2)cc1 (configuration not stated)	-12	.	25*	.	8	i	2	-2
COc1ccccc1-c1nnc(Nc2nc3c(OC)cccc3s2)o1	-1	15	26*	i	18	i	19	3
O=C(C=C=Nc1ccccc1)C(=O)N=C=Cc1ccccc1	-9	.	28*	i	5	i	18	0
Cc1cc(Br)ccc1NC(=O)CNC(=O)CSc1ncccn1	-3	.	4	.	6	i	.	.
O=C(c1ccc(NC2=NC3CS(=O)(=O)CC3S2)cc1)N1CCN(c2ccc([N+](=O)[O-])cc2)CC1 (configuration not stated)	-5	.	1	i	-5	i	.	.
CCC(C)Sc1cccc(-c2nc3cnccn3c2NC2CCCCC2)c1 (configuration not stated)	-2	.	34*	.	22*	i	28*	42*
CCCN1CCN(C(=O)c2cccc3c2C(=O)N(CCOC)C3)CC1	-1	-6	8	i	5	i	.	.
SMILES	HTR2A ag	TLR4-MyD88 BLA	NOD2 RIPK2 PPI	ANO1 block	TLR9-MyD88 block	ANO1 activ	NOD2-RIPK2 conf	NOD2 BLA counter
COC(=O)NNC(=O)c1ccc(C)cc1	2	-1	-8	i	4	i	.	.
CN(C)CCC(=O)C(Cc1ccccc1)c1ccccc1 (configuration not stated)	-7	.	35*	i	3	i	28*	2
O=C1C(=C(I)I)c2ccccc2-c2ccccc21	-1	.	68*	.	14	i	84*	7
O=C(C(Br)=Cc1ccccc1)c1ccccc1	3	.	33*	.	3	i	65*	22*
CC(C)(C)NC(=O)C(c1ccccc1)n1c(=O)c(-c2cc3ccccc3[nH]2)nc2ccccc21 (configuration not stated)	-2	.	43*	.	.	.	40*	65*
CCc1cccc(CC)c1-n1c(SCn2nnc3ccccc3c2=O)nnc1-c1cccnc1	-2	-7	1	i	-16	i	.	.
Cc1cc(=O)[nH]c(SCc2csc(-c3ccccc3)n2)n1	3	1	-7	i	-7	i	.	.
Nc1c(C(=O)Nc2ccccc2)sc2nc(-c3ccco3)ccc12	-2	0	2	i	16	i	.	.
O=c1nc(Nc2ccccc2)sc2ccc([N+](=O)[O-])cc12	0	-6	2	i	7	i	.	.
O=C1ON=C(c2ccccc2)/C1=C\c1ccco1	-2	.	-12	i	-6	i	.	.
Cc1ccc(OCC(=O)Nc2oc(-c3ccccc3)c(-c3ccccc3)c2C#N)cc1	-6	8	-22	i	-7	i	.	.
CCCCCNC(=O)C(c1ccnc2ccccc12)n1c(=O)c(-c2cc3ccccc3[nH]2)nc2ccccc21 (configuration not stated)	1	.	51*	.	.	.	46*	67*
O=C(CN1CCN(Cc2ccccc2)CC1)NCc1ccc(Cl)cc1	0	.	0	i	-6	i	.	.
O=C(Cn1ncc(Cl)c(Cl)c1=O)Nc1ccc2c(c1)OCO2	1	.	21*	.	10	i	25*	5
Cc1cccc(C)c1N1CCN(C(c2cc3ccccc3o2)c2nnnn2C(C)(C)C)CC1 (configuration not stated)	8	.	21*	.	.	.	-4	-5
